Assay results taken from PubChem BioAssay (EPA / NIEHS).
Calls of active or inactive are those of the source. How the source made its calls: active means hit-call score of the fitted dose curve at least 0.9, where 1 is the maximum; inactive means score below 0.9.

What was measured:
[1] = target: Bile acid receptor (Homo sapiens) (UniProt Q96RI1); assay: ATG_IR1_CIS: Attagene CIS-FACTORIAL HepG2 Assay for human Nuclear Receptor Subfamily 1 Group H Member 4 (NR1H4), IR1 submotif (AID 2282946); details: IR1 reporter transcription, actives raise or lower the signal
Summary of the method: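 Transient MRTU transfection, HepG2; 24 h dosing; RNA → RT-PCR → 6-FAM primer extension → HpaI digest → capillary electrophoresis fluorescence. Gain/loss of signal fitted relative to DMSO.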

[2] = ATG_ISRE_CIS: Attagene CIS-FACTORIAL HepG2 Assay for human Interferon Regulatory Factor 1 (IRF1) binding to an Interferon-Stimulated Response Element (ISRE) (AID 2282948); details: HepG2 ISRE cis-reporter (Attagene), mRNA transcription readout; actives raise or lower the signal
Summary of the method: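 HepG2 cells transiently transfected with multiplexed cis-promoter reporter units; after 24 h compound exposure, reporter mRNA quantified by RT-PCR, FAM labelling, HpaI digestion and capillary electrophoresis. Bidirectional fit versus DMSO baseline.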

[3] = ATG_M_32_CIS: Attagene CIS-FACTORIAL HepG2 Assay for M32 Transcription Factor (Internal Marker) (AID 2282949); details: HepG2 Attagene cis-factorial M32 reporter, mRNA; actives raise or lower the signal;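 further: background control marker of the multiplexed CIS panel rather than a real target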
Summary of the method: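 HepG2 cells transiently transfected with multiplexed cis-regulated reporter units, dosed 24 h. Reporter mRNA quantified by RT-PCR, 6-FAM labelling, HpaI digestion and capillary electrophoresis; bidirectional fit vs DMSO.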

[4] = ATG_M_06_CIS: Attagene CIS-FACTORIAL HepG2 Assay for M06 Transcription Factor (Internal Marker) (AID 2282950); details: HepG2 Attagene CIS-FACTORIAL M06 internal marker reporter; actives raise or lower the signal
Summary of the method: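 Internal background marker within multiplexed cis-reporter HepG2 system. Cells transiently transfected, dosed 24 h; reporter mRNA measured by RT-PCR, HpaI digestion and capillary electrophoresis. Bidirectional fit relative to DMSO.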

[5] = target: Hypoxia-inducible factor 1-alpha (Homo sapiens) (UniProt Q16665); assay: ATG_HIF1a_CIS: Attagene CIS-FACTORIAL HepG2 Assay for human Hypoxia Inducible Factor 1 (HIF1A) (AID 2282951); details: HepG2 Attagene cis-factorial HIF1a reporter transcription; actives raise or lower the signal
Summary of the method: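 After 24 h chemical exposure of reporter-transfected HepG2 cells, reporter cDNA was PCR-amplified, labelled by 6-FAM primer extension (2 min 95 C, 20 s 68 C, 10 min 72 C), HpaI-cut (2 h, 37 C) and analysed by CE.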

[6] = target: Hepatocyte nuclear factor 6 (Homo sapiens) (UniProt Q9UBC0); assay: ATG_HNF6_CIS: Attagene CIS-FACTORIAL HepG2 Assay for human Hepatocyte Nuclear Factor 6 (HNF6) (AID 2282952); details: HepG2 Attagene cis-factorial HNF6 reporter transcription; actives raise or lower the signal
Summary of the method: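 HepG2 cells transiently transfected with cis-element-driven multiplexed reporter units measuring endogenous transcription factor activity. After 24 h exposure, reporter mRNA quantified by RT-PCR, FAM-labelled fragments and capillary electrophoresis; bidirectional fitting versus DMSO.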

[7] = ATG_MRE_CIS: Attagene CIS-FACTORIAL HepG2 Assay for human Metal Responsive Element (MRE) (AID 2282954); details: HepG2 MRE cis-reporter transcription, Attagene multiplex; actives raise or lower the signal
Summary of the method: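 Step one: transfect HepG2 with cis-regulated reporter units. Step two: dose 24 h. Step three: isolate RNA, RT-PCR, 6-FAM label, HpaI digest, capillary electrophoresis. Fit bidirectionally to DMSO.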

[8] = ATG_PBREM_CIS: Attagene CIS-FACTORIAL HepG2 Assay for human Phenobarbital-responsive Enhancer Module (PBREM) (AID 2282955); details: HepG2 PBREM cis-reporter, Attagene multiplexed transcription; actives raise or lower the signal
Summary of the method: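 Measures endogenous factor action on a phenobarbital-responsive enhancer module. HepG2 transiently carrying cis reporters, 24 h treatment, mRNA read-out by RT-PCR plus capillary electrophoresis.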

[9] = target: Heat shock factor protein 1 (Homo sapiens) (UniProt Q00613); assay: ATG_HSE_CIS: Attagene CIS-FACTORIAL HepG2 Assay for human Heat Shock Transcription Factor 1 (HSE) (AID 2282953); details: HepG2 HSE cis-reporter, Attagene RNA transcription; actives raise or lower the signal
Summary of the method: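 HepG2 cells transfected with cis-promoter reporter units sensing endogenous transcription factor activity; reporter mRNA quantified 24 h post-dose by RT-PCR and capillary electrophoresis of 6-FAM-labelled products. Bidirectional fitting against DMSO.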

[10] = ATG_GRE_CIS: Attagene CIS-FACTORIAL HepG2 Assay for human Glucocorticoid Response Elements (GRE) (AID 2282947); details: HepG2 GRE cis-reporter, Attagene multiplex mRNA; actives raise or lower the signal
Summary of the method: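 Following 24 h chemical exposure of transiently transfected HepG2 cells, total RNA was reverse-transcribed and reporter cDNA amplified, fluorescently labelled and sized by capillary electrophoresis. Signal gain or loss was fitted relative to DMSO vehicle.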

Chain of Hepatocyte nuclear factor 6 (Homo sapiens) (Q9UBC0 whole entry, looked up, the tested form may be a part): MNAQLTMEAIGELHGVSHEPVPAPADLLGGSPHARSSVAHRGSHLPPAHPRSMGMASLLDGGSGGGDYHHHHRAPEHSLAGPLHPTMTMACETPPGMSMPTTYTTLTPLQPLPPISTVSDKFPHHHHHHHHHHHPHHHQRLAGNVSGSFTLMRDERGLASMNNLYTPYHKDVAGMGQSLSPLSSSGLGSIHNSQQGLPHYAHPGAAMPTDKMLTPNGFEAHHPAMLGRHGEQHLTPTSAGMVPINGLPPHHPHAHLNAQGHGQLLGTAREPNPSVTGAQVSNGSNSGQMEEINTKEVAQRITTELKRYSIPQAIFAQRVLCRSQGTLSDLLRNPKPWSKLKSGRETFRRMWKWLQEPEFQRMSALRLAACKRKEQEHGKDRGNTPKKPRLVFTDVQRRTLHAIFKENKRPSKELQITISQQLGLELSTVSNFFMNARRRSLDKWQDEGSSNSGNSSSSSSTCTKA
Chain of Hypoxia-inducible factor 1-alpha (Homo sapiens) (Q16665 whole entry, looked up): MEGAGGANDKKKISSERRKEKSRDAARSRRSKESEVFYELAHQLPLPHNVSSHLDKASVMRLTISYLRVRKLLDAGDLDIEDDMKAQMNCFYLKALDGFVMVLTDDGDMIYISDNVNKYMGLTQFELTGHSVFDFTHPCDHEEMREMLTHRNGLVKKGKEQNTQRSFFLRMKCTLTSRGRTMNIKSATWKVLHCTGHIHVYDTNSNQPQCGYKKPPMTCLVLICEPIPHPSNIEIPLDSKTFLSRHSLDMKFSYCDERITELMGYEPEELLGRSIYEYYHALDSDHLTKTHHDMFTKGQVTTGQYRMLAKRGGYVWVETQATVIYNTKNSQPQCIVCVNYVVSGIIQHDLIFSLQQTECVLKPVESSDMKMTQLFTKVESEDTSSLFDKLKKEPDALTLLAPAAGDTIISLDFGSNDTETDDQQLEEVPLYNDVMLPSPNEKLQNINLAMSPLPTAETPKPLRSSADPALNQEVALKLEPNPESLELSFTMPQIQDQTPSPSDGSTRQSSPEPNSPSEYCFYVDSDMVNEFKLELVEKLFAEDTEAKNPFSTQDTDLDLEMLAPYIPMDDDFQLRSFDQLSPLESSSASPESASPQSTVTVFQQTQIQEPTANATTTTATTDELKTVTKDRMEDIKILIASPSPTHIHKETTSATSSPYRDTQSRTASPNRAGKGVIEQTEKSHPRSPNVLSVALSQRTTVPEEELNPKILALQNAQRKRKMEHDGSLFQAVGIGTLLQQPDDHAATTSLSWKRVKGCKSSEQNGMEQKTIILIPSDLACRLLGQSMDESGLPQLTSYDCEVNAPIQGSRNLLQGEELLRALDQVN
Chain of Heat shock factor protein 1 (Homo sapiens) (Q00613 whole entry, looked up): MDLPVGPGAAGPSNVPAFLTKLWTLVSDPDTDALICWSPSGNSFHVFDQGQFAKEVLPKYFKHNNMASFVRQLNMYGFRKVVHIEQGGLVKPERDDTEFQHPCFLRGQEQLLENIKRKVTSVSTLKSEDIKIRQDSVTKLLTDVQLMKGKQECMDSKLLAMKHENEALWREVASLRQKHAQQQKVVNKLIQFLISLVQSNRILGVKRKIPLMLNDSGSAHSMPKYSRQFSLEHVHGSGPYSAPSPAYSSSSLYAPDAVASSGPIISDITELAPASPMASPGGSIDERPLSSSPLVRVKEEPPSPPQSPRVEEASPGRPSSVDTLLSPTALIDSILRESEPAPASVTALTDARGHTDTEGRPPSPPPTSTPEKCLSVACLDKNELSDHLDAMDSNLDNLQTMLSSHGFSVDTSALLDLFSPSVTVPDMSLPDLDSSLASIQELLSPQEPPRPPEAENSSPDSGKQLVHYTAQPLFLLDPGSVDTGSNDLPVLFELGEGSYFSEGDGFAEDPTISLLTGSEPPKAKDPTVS
Chain of Bile acid receptor (Homo sapiens) (Q96RI1 whole entry, looked up): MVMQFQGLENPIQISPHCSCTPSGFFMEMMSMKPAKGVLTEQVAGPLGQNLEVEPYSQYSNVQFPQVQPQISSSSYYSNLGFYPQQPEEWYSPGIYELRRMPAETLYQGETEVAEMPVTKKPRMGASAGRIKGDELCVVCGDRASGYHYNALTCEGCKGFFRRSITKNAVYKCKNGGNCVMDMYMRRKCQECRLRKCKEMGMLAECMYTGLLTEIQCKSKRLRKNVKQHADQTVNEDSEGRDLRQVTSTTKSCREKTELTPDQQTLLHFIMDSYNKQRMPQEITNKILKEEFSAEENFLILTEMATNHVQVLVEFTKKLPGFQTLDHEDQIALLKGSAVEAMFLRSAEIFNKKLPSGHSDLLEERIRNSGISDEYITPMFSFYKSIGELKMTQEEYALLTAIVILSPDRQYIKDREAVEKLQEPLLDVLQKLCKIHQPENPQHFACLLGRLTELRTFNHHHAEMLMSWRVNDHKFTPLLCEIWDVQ

| SMILES | outcome [1] | outcome [2] | outcome [3] | outcome [4] | outcome [5] | outcome [6] | outcome [7] | outcome [8] | AC50 [1] | AC50 [9] | AC50 [2] | AC50 [7] | outcome [9] | outcome [10] | AC50 [5] |
| --- | --- | --- | --- | --- | --- | --- | --- | --- | --- | --- | --- | --- | --- | --- | --- |
| Cc1ccc(N/N=c2\c(=O)cc/c(=N/Nc3ccc(S(=O)(=O)O)cc3)c2=O)c(C)c1 | inactive | inactive | inactive | inactive | inactive | inactive | inactive | inactive |  |  |  |  |  |  |  |
| C=CCCCCCCCCC(=O)OCCCC | inactive | inactive | inactive | inactive | inactive | inactive | inactive | inactive |  |  |  |  |  |  |  |
| O=C(Cl)c1cc(C(=O)Cl)cc(C(=O)Cl)c1 |  | inactive | inactive | inactive |  | inactive | inactive |  | 153 µM (active) | 100 µM (active) |  |  |  |  |  |
| Cc1cc(C)c(C)c(C)c1 | inactive | inactive | inactive | inactive | inactive | inactive | inactive | inactive |  |  |  |  |  |  |  |
| CC/C=C\C/C=C\C/C=C\CCCCCCCC(=O)O | inactive |  | inactive | inactive | inactive | inactive |  | inactive |  | 188 µM (active) | 69 µM (active) | 140 µM (active) |  |  |  |
| CCOC(=O)CC | inactive | inactive | inactive | inactive | inactive | inactive | inactive | inactive |  |  |  |  |  |  |  |
| COc1cc(C)ccc1C(C)C | inactive |  | inactive | inactive |  | inactive | inactive |  |  |  |  |  | inactive |  |  |
| N=c1ccn2c(n1)O[C@H]1[C@H](O)[C@@H](CO)O[C@H]12 |  | inactive | inactive | inactive | inactive | inactive | inactive |  |  |  |  |  | inactive | inactive |  |
| CCCc1ccc(OC)cc1 |  | inactive | inactive | inactive | inactive | inactive | inactive |  |  |  |  |  | inactive | inactive |  |
| CCCOC(=O)CCCCC(=O)OCCC |  | inactive | inactive | inactive | inactive | inactive | inactive |  |  |  |  |  | inactive | inactive |  |
| CC(=O)Oc1ccc(C(C)=O)cc1 | inactive |  | inactive | inactive | inactive | inactive | inactive | inactive |  |  |  |  | inactive |  |  |
| CCCCCCCC/C=C\CCCCCCCC(=O)OCCO |  | inactive | inactive | inactive | inactive | inactive | inactive |  |  |  |  |  | inactive | inactive |  |
| CCCCCCCCCCOS(=O)(=O)O | inactive | inactive | inactive | inactive |  | inactive | inactive | inactive |  |  |  |  | inactive |  |  |
| O=C1c2ccccc2C(=O)C1c1nc2ccccc2c(Br)c1O |  | inactive | inactive | inactive |  | inactive | inactive |  |  |  |  |  | inactive | inactive | 4.92 µM (active) |
| Cc1ccc([N+](=O)[O-])cc1S(=O)(=O)O |  | inactive | inactive | inactive | inactive | inactive | inactive |  |  |  |  |  | inactive | inactive |  |
| O=S(=O)(O)c1ccc2cc(O)c(S(=O)(=O)O)cc2c1 |  |  | inactive | inactive |  | inactive |  | inactive |  |  | 160 µM (active) | 169 µM (active) | inactive | inactive | 171 µM (active) |
| CCCCC/C=C\CCC=O |  | inactive | inactive | inactive | inactive | inactive | inactive | inactive |  |  |  |  | inactive | inactive |  |
| CC(C)(C)c1ccc(N)cc1 |  | inactive | inactive | inactive | inactive | inactive | inactive | inactive |  |  |  |  | inactive | inactive |  |
| Cc1ccc2c(c1)C(=O)c1ccccc1C2=O |  | inactive | inactive | inactive | inactive | inactive | inactive | inactive |  |  |  |  | inactive | inactive |  |
| C=CC(C)(CCC=C(C)C)OC(=O)CC(C)C (stereo not drawn) |  |  | inactive | inactive | inactive | inactive |  | inactive |  | 155 µM (active) | 147 µM (active) | 148 µM (active) |  | inactive |  |
| OC1CCCC1 |  | inactive | inactive | inactive | inactive | inactive | inactive | inactive |  |  |  |  | inactive | inactive |  |
| C[Si](C)(CCCN)O[Si](C)(C)CCCN |  | inactive | inactive | inactive | inactive | inactive | inactive | inactive |  |  |  |  | inactive | inactive |  |
| CO[Si](OC)(OC)c1ccccc1 |  | inactive | inactive | inactive | inactive | inactive | inactive | inactive |  |  |  |  | inactive | inactive |  |
| O=C1CCCCCCCCCCC(=O)OCCO1 |  | inactive | inactive | inactive | inactive | inactive | inactive | inactive |  |  |  |  | inactive | inactive |  |
| O=C(OCC1CCC2OC2C1)C1CCC2OC2C1 (stereo not drawn) |  | inactive | inactive | inactive | inactive | inactive | inactive | inactive |  |  |  |  | inactive | inactive |  |
